Compounds without any hit were thinned out: in the full panel of roughly 83,000, 20% have a hit.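 Percent growth is the endpoint: 0 to 100 indicates growth inhibition (40 means 60% inhibition), 0 means no net growth, and negative values indicate cell death.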 Calls of active or inactive are those of the source. The calls were made as follows: active = growth percent below 10; inactive = the rest.

For the test, the system named is OVCAR-8 ovarian. Briefly: NCI-60 one-dose screen, 48 h (100 = growth as untreated, 0 = no growth, -100 = all killed). Particulars: 10 µM unless noted.
For the compound `CC1=CC[C@@H]2CC[C@]3(C)[C@H](CC[C@@H]4[C@@]5(C)CCCNC(C)(C)[C@@H]5CC[C@]43C)[C@H]2[C@@H]1C`, the growth is -87.3% (active).

Consider `Fc1ccc(C2CC(c3cccc(Nc4ccncc4)c3)=NN2c2ccccc2)cc1` (stereo not drawn), for which the growth is 55.1% (inactive).

Turning to `Cc1ccc(C(=O)Nc2ccccc2C(=O)N/N=C(\c2ccccc2)c2ccccn2)cc1`, the growth was 19.5% (inactive).

Consider `COc1cc(/C=C/C(=O)c2c(C)oc3nc[nH]c(=O)c23)ccc1O`, for which the growth is 103% (inactive).

Regarding `CS(=O)(=O)Nc1cc(-c2ccc3ncnc(Nc4ccc5[nH]ncc5c4)c3c2)cnc1Cl`, the growth is 86% (inactive).

In the case of `COc1ccc(-c2ncc(-c3ccccc3)[nH]2)cc1OC`, the growth is 113% (inactive).

In the case of `O=C1Nc2cc(-c3ccncc3)ccc2/C1=C/c1ccc[nH]1`, the growth is 101% (inactive).

Take `Nc1c(C(=O)Nc2ccc(Cl)cc2)cc(-c2nc3ccccc3s2)c(=O)n1NS(=O)(=O)c1ccc(Cl)cc1`: the growth is 100% (inactive).

In the case of `CCOc1cc(CNc2ccc(N3CCOCC3)c(C(=O)O)c2)ccc1OC`, the growth was 95.2% (inactive).

For the compound `Cc1ccc(C2CC(c3cccc(Nc4ccncc4)c3)=NN2c2cc(Cl)cc(Cl)c2)cc1` (stereo not drawn), the growth was -36.5% (active).

As to `COc1ccc(/C(C)=N/NC(=O)CSc2nc3ccccc3c(=O)n2Cc2ccc(S(N)(=O)=O)cc2)c(OC)c1`, the growth was 100% (inactive).

For `COc1ccc(C(=O)c2cc(C)c(OC)c(C)c2)c(OC)c1N(C(=O)C(Cl)Cl)C(=O)C(Cl)Cl`, the growth is 16% (inactive).

On to `Cc1ccccc1-c1cc(Cc2ccc(F)cc2)c(=O)[nH]n1`, for which the growth is 90.4% (inactive).

Regarding `CCCC1C(C(=O)OCC)=C(N)Oc2cc(O)ccc21` (stereo not drawn), the growth is 107% (inactive).

In the case of `COc1c(Cl)cc(Cl)c2ccc(C=C3C(=O)N(C)C(=O)N(C)C3=O)nc12`, the growth is 111% (inactive).

Regarding `O=C1Nc2ccccc2/C1=N/c1nc(-c2ccc(Cl)cc2)cs1`, the growth is 54.6% (inactive).

As for `COC(=O)Nc1nc2ccc(C(=O)c3cccc(I)c3)cc2[nH]1`, the growth is 6.51% (active).

`O=C(Nc1ccc(Nc2ncccn2)cc1)NC1C=c2ccccc2=CC1` (stereo not drawn): the growth is 98.1% (inactive).

Consider `CNC(=O)c1c(NC(=O)c2ccc(C(C)C)cc2)sc2c(CN(C)C)c(O)ccc12`, for which the growth is 112% (inactive).

`COc1ccc(Cc2nc3cc(OC)c(OC)cc3c(=O)[nH]2)cc1`: the growth was 73.5% (inactive).

`O=C1c2cccnc2C(=O)c2nc3cc(N4CCN(C5CC5)CC4)ccc3nc21`: the growth is -15.2% (active).

On to `CCOC(=O)N1CCN(CCCCl)CC1`, for which the growth was 98.8% (inactive).

On to `O=C(OCc1nc2nc(Cl)nc(N3CCOCC3)c2[nH]1)n1ccnc1`, for which the growth was -44.9% (active).

For the compound `COc1ccc(C(=O)c2cc3c(N)c(C(=O)Nc4cccc(Cl)c4C)sc3nc2C)cc1`, the growth was 5.92% (active).

Turning to `O=C(OC(OC(=O)c1cc(Cl)cc(Cl)c1)c1cccc2ccccc12)c1ccccc1` (stereo not drawn), the growth is 93.7% (inactive).

As to `CN(Cc1ccccc1)c1nc(Cl)c(C2CC(c3ccc(Cl)cc3)=Cc3[nH][nH]c(=O)c32)s1` (stereo not drawn), the growth was 94.5% (inactive).

As to `COc1ccc(NC(=O)c2sc3nc(C)c(C(=O)CCc4cccc(OC)c4)cc3c2N)cc1`, the growth is 90.9% (inactive).

On to `O=S(=O)(NCCCNc1nccc(-c2c(-c3cccc(O)c3)nc3occn23)n1)c1ccc(F)cc1`, for which the growth was 79% (inactive).

For the compound `CC(=O)N1c2ccccc2NC2=C(C(=O)N(Cc3ccccc3)C2(C)C)C1c1ccco1` (stereo not drawn), the growth is 26.1% (inactive).

In the case of `C#Cc1cccc(NC(=O)Nc2ccc(NC(=O)CCl)cc2)c1`, the growth was -14.9% [8.25 µM] (active).

Consider `COc1cc(COC(=O)CCCCC[P+](c2ccccc2)(c2ccccc2)c2ccccc2)c(OC)c2c1OCO2`, for which the growth is 64.4% (inactive).

With `Cc1c([N+](=O)[O-])cc(C(C)(C)C)cc1[N+](=O)[O-]`, the growth was 98.6% (inactive).

Turning to `Clc1nc(Cl)c2ncn(CC3(Cn4cnc5c(Cl)nc(Cl)nc54)COC3)c2n1`, the growth is -83.7% (active).

For `COc1cc2nc(-c3ccc(C(F)(F)F)cc3)cc(OCCCN3CCC(O)CC3)c2cc1OC`, the growth is 44.1% (inactive).

Consider `COc1cc(Nc2cc(O)c3c(=O)cc(-c4ccccc4)oc3c2)cc(OC)c1`, for which the growth was 26.1% (inactive).

`C[C@]12C[C@H]1CC[C@]1(C)[C@@H]2CC[C@@]23C[C@H](CC[C@H]21)[C@@](O)(CO)C3`: the growth was 102% (inactive).

As for `Cc1nc2sc(C(=O)Nc3ccccc3)c(N)c2cc1C(=O)c1ccc(C(F)(F)F)cc1`, the growth was 101% (inactive).

`N#CSCC1CC(O)(c2ccccc2)C(c2ccccc2)C(c2ccc(F)cc2)O1` (stereo not drawn): the growth is 44.6% (inactive).
